rTrxR1 inhibitor – inhibitors of rat thioredoxin reductase 1. recombinant rTrxR1, NADPH fluorescence consumption, selenite substrate. Potency, µM (series often up to 114 µM), for inactives: top-dose activity change, negative = inhibition, actives largely listed as inhibitors. hit rate 1% among 390,000. AID 588453; note: potency is the fitted concentration of half-maximal effect; nearly all actives have a fitted effect of over 65% in size
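Rat TrxR1 (90 nM in the dispensed reagent) was pre-reduced with 400 uM NADPH for 5 min at room temperature, then incubated with compound for 15 min. After 400 uM selenite was added, NADPH fluorescence (Ex 340/Em 450 nm) was followed for 8 min.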
VP16 counter – counter-screen for ROR gamma inhibitors: Gal4-VP16 reporter; hit rate 3.5% among 310,000; Drosophila S2 Gal4-VP16 UAS-luciferase, luminescence, 20 h; Potency, µM (top dose mostly 53.6 µM), inactives show top-dose activity, negative = inhibition, usual class: inhibitors;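 note: Gal4-VP16 expression switched on by copper sulfate through the metallothionein promoter; potency is the fitted concentration of half-maximal effect; nearly all actives have a fitted effect of over 50% in size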
TrxR1 substrate – substrates of rat thioredoxin reductase 1 | hit rate 0.01% among 390,000 | purified TrxR1 substrate turnover, NADPH consumption readout | Potency, µM (series often up to 114 µM), for the others: at the top dose activity change, negative = substrate turnover; note: potency is the fitted concentration of half-maximal effect; nearly all actives have a fitted effect of over 50% in size
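Rat TrxR1, dispensed at 90 nM, was prereduced with 400 uM NADPH (final) for 5 min at ~22 deg C, then incubated with compound 15 min before 400 uM selenite. A first-read NADPH fluorescence drop versus no-compound background flagged substrates.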
RORg inh – inhibitors of mouse ROR gamma transcriptional activity; P51450; AID 2551; Potency, µM (series often up to 53.6 µM), for the others: at the highest dose activity change, negative = inhibition, most hits filed as inhibitors; Drosophila S2 Gal4-RORgamma UAS-luciferase reporter, 20 h; hit rate 5.4% among 310,000; note: potency is the fitted concentration of half-maximal effect; nearly all actives have a fitted effect of over 60% in size
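ROR gamma transcriptional activity was tracked as Gal4-UAS luciferase output in stably transfected Drosophila Schneider cells, with compound added 1 hr before 700 uM copper sulfate induction and a 20 hr ambient-temperature incubation.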
Coupling enz – inhibits coupling enzyme system, counter-screen for aldolase hits; coupling enzyme system counterscreen, AmpLite Red fluorescence; activity change, negative = inhibition, % at 58.2 µM, hits read low; hit rate 0.67% among 290,000; AID 2472; in the data active = activity change below about -30%
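Final compound at 57.5 uM, incubated 10 min at RT with coupling enzyme reagent (glyceraldehyde-3-phosphate), then 20 min with substrate and AmpLite Red detection. Fluorescence read at 525/598 nm; tests interference with the coupling assay, not aldolase inhibition.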
GALK inhibitor – blocks human galactokinase activity | P51570 | Purified GALK, Kinase-Glo residual ATP luminescence | Potency, µM (series often up to 57.5 µM), without a hit: top-dose activity change, negative = inhibition, actives largely listed as inhibitors | hit rate 0.007% among 270,000 | AID 1868; note: potency is the fitted concentration of half-maximal effect
Target sequence (P51570 whole entry, looked up): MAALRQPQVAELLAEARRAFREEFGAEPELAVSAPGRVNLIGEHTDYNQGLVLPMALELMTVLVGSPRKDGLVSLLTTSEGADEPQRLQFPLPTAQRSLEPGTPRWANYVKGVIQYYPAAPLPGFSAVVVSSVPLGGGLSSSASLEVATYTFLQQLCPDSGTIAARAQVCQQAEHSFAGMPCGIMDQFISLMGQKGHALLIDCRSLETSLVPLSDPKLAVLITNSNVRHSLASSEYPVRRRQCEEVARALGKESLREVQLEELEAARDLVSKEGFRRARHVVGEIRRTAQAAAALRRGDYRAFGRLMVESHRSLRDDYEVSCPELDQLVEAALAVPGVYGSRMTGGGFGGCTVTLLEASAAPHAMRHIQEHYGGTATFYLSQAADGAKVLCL
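Galactose (100 uM) and ATP (35 uM) were turned over by 5 nM GALK for 1 h at RT. Kinase-Glo Plus then converted the remaining ATP into a luminescent signal.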
An asterisk follows results filed as active; u = inconclusive; x = no result given; [ ] = remark or other dose. In the library only some 5.9% were active in any assay of this set; here they are far more common. Unless noted, calls come from the whole dose curve; as a rule, active = well fitted curve in the direction sought with a large enough effect; inconclusive = small, poorly fitted or top-dose-only effect, or another doubt; inactive = no such curve, though single readings can be large; an effect the other way counts as inactive or inconclusive. % is set by controls: 0 for no effect and ±100 for the full control effect.

SMILES	rTrxR1 inhibitor	VP16 counter	TrxR1 substrate	RORg inh	Coupling enz	GALK inhibitor
O=c1[nH]c(=S)[nH]c2nc(-c3cccs3)cc(C(F)(F)F)c12	-3.5%[57.1 µM]	-11.5%	-17.3%[57.1 µM]	11.2µM*	0.5	-1.2%
O=C(/C=C/c1ccco1)N(Cc1cccc(Cl)c1)C1CCS(=O)(=O)C1 (stereo not drawn)	8.91µM*	-1.9%	6.6%[57.1 µM]	31.4%	2.1	-0.1%
Brc1ccc2nc3c(n2c1)CCCC3	0.1%	u	1.0%	12.6µM*	9.2	0.1%
Nc1ccc(-c2nc3cc(N)ccc3o2)cc1	14.2%	u	59.5%	u	0.1	1.9%
CCN(CC)S(=O)(=O)c1ccc(OC)c(NC(=O)OCc2ccccc2)c1	17.1%[57.1 µM]	0.2%	12.2%[0.0914 µM]	18.9%	1.1	-3.3%
COc1ccc(/C=C/C(=O)c2ccc(O)cc2)cc1CN1CCOCC1	1.0%	-1.9%	0.4%	37.9%	-0.2	-0.1%
O=C(Nn1cnnc1)c1cc(Cl)cc(Cl)c1	7.8%	4.9%	1.3%	-4.6%	-3.8	-0.6%
S=C(NCc1cccs1)Nc1ccccc1	-11.5%	u	-8.3%	10µM*	3.9	-0.1%
Cc1cc(C)c2[nH]c(O)c(N=NC(=S)NCC3CCCO3)c2c1 (stereo not drawn)	-4.6%	7.08µM*	-2.3%	5.01µM*	-0.9	2.1%
Cc1ccc(N(C)S(=O)(=O)c2c(-c3ccccc3)csc2C(=O)O)cc1	14.5%	x	5.3%	x	x	x
O=C(CCS(=O)(=O)c1ccccc1)Nc1nncs1	u	-16.0%	7.8%	-43.4%	4.4	-1.8%
CC(NC(=S)Nc1cccc(F)c1)C(c1cccs1)N1CCOCC1 (stereo not drawn)	9.8%	u	3.4%	8.91µM*	1.1	3.8%
CCN(CC)CCCn1c(=S)[nH]c2ccccc2c1=O	-1.6%	-2.6%	2.3%	u	1.4	2.2%
COc1ccc(NC(=S)N2CCN(C/C=C/c3ccccc3)CC2)cc1	-6.8%	u	-9.5%	u	1.3	-2.3%
O=C(N/N=C/c1ccccc1)c1cccc2ccccc12	8.2%	x	2.8%	x	x	x
O=C(O)CCc1ccc(-c2ccc(Br)cc2)o1	22.4µM*	u	4.2%	u	11.5	-0.7%
O=C(COc1ccccc1Cl)NCCCNC(=O)c1ccccn1	11.8%	0.6%	4.0%	-19.1%	0.6	1.1%
O=C(CCNC(=O)c1ccccc1)NCc1ccccc1F	7.1%	x	-3.1%	x	x	x
CS(=O)(=O)N(CCc1ccccc1)CC(=O)N1CCN(Cc2ccccc2)CC1	u	5.1%	-0.5%	7.6%	2.7	-2.6%
Cc1ccccc1OCC(=O)Nc1ccccc1CO	6.6%[57.1 µM]	10.1%	4.9%[57.1 µM]	8.0%	0.2	0.6%
CC(=O)Nc1cc2nn(-c3ccccc3)nc2cc1Cl	23.0%	-0.6%	57.9%	u	1.7	-0.1%
CCCCCCCCCCCCCCCCCCN(CCCCCCCCCCCCCCCCCC)c1ccc(C=O)cc1	1.0%	x	2.1%	x	x	x
O=C(O)CNS(=O)(=O)c1ccc2c3c(cccc13)C(=O)N2	20.8%[57.1 µM]	0.3%	38.3%[57.1 µM]	-17.3%	1.5	8.2%
CN(C)CCC(=O)c1cccc(Br)c1	0.316µM*	-11.2%	0.2%	u	4.4	0.0%
O=C(C[C@H]1C/C=C\CC[C@@H](Cc2ccc(F)cc2)C(=O)OC[C@H]2CCCN2C1=O)NCCO	28.9%	x	2.2%	x	x	x
SMILES	rTrxR1 inhibitor	VP16 counter	TrxR1 substrate	RORg inh	Coupling enz	GALK inhibitor
O=C(NC(=S)Nc1ncccn1)c1ccc(Cl)cc1Cl	4.3%[57.1 µM]	-0.7%	6.9%[57.1 µM]	7.08µM*	-1.0	-1.9%
CC(=O)OCCCNc1cc(SCc2ccco2)c2nonc2c1[N+](=O)[O-]	2.51µM*	u	-16.9%	u	-2.6	0.8%
Cc1ccc(-c2nc3cccnc3s2)cc1NC(=O)Cc1ccccc1	7.3%	x	2.3%	x	x	x
S=c1[nH]nc(-c2ccncc2)n1Cc1ccccc1	-7.4%	-19.8%	7.6%	12.6µM*	6.2	4.3%
CCOc1ccccc1Nc1nc(-c2sc(NC(=O)c3ccco3)nc2C)cs1	5.7%	2.0%	-5.9%	5.1%	-0.7	-0.6%
COCc1ccc(CN2CCC(n3nccc3NC(=O)CCOc3ccccc3)CC2)o1	1.5%	u	-0.1%	8.91µM*	4.1	1.2%
CC(=O)Oc1ccc(C(=O)[C@H]2[C@H]3C(=O)N(c4ccccc4)C(=O)[C@H]3[C@@H]3C=CC=NN32)cc1	11.2µM*	u	-6.6%	u	-41.4*	1.6%
Cc1cc(C(=O)COC(=O)c2ccc(CO)cc2)c(C)n1CC1COc2ccccc2O1 (stereo not drawn)	15.7%	u	0.9%	30.6%	5.5	-0.2%
O=C(Nc1nc(-c2ccc(F)c(F)c2)cs1)c1cnccn1	11.5%	11.5%	-0.4%	-19.7%	1.0	1.7%
Cc1oc(-c2ccc(Cl)cc2)nc1CS(=O)CC(=O)NC1CCCC1 (stereo not drawn)	44.7µM*	-5.6%	-5.2%	7.8%	x	1.5%
Cc1oc(-c2cccs2)nc1CS(=O)CC(=O)NC1CCCCCC1 (stereo not drawn)	5.01µM*	8.8%	4.6%[57.1 µM]	-17.2%	0.3	1.4%
O=C(N/N=C/c1ccc(-c2cccc([N+](=O)[O-])c2)o1)c1ccccc1O	9.4%	2.24µM*	-6.7%	3.16µM*	1.0	-2.7%
Cc1cc(C)c(NC(=O)CC(=O)c2ccccc2)c(Cl)c1	17.0%	-15.0%	-0.9%	27.9%	0.5	3.1%
Cc1ccc2oc(=O)c3c4cc(O)c(O)cc4oc3c2c1	x	-14.9%	x	u	-2.1	x
Cc1cc(C(=O)N/N=C/c2ccc([N+](=O)[O-])s2)c2ccccc2n1	-13.0%	3.55µM*	-2.7%	5.62µM*	1.9	-2.6%
CC[C@]1(c2cccc(C)c2)C(=O)N(C(=O)OC)N1C(=O)OC	1.58µM*	0.0%	5.3%[57.1 µM]	2.2%	0.4	x
CC(=O)Nc1nc(-c2ccccc2)c(-c2ccccc2)o1	29.4%[57.1 µM]	u	-3.5%[57.1 µM]	12.6µM*	-0.4	-3.1%
COc1ccc2nc(NC(=O)c3ccc(NC(=O)C4CCCO4)cc3)sc2c1 (stereo not drawn)	11.8%	-17.4%	43.4%	-20.6%	-0.7	x
O=C(NCCCc1nc2ccccc2n1Cc1ccc(Cl)cc1)c1ccco1	-5.3%	x	1.3%	x	x	x
CC(C)COC(=O)Cc1c(O)c2ccccc2[nH]c1=O	-5.3%	-9.7%	19.6%	1.5%	1.5	0.2%
Cn1c(=O)n(C)c2cc([N+](=O)[O-])c(N3CCN(C(=O)c4ccccc4Cl)CC3)cc21	11.1%	-4.2%	-4.0%	22.6%	0.6	5.7%

From PubChem
